Results published in the supplement of paper PMC3414501.
Structures can show the parent of a compound that is named as a salt.

tested on: S. cerevisiae SK1 pCDA2-eGFP (USY613), sporulating; experiment: CDA2-GFP sporulation assay sensitivity score (z-score vs DMSO controls); higher = stronger inhibition of sporulation, active = hit call of the paper; conditions: stock concentration (mM, diluted 1:100): 10;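 further: active if sensitivity score above 5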

| SMILES | CDA2-GFP sporulation assay sensitivity score |
| --- | --- |
| C[C@]12CC[C@H]3[C@@H](CCC4=CC(=O)CC[C@@]43C)[C@@H]1CC[C@@H]2O [Testosterone] | 21.1 (active) |
| C#CCN(C)[C@H](C)Cc1ccccc1 [Selegiline] | -0.13 (inactive) |
| N=C(NCc1ccc(Cl)cc1)SCCCc1c[nH]cn1 [Clobenpropit] | 1.25 (inactive) |
| C=C1C[C@@H]2[C@H](CC[C@]3(C)C(=O)CC[C@@H]23)[C@@]2(C)C=CC(=O)C=C12 [Exemestane] | 7.73 (active) |
| COc1cc(N)c(Cl)cc1C(=O)NC1CN2CCC1CC2 (stereo unspecified) [Zacopride] | 2.91 (inactive) |
| CNC(=O)Oc1ccc2c(c1)[C@]1(C)CCN(C)[C@@H]1N2C [Physostigmine] | 0.21 (inactive) |
| Cc1nnc2n1-c1ccc(Cl)cc1C(c1ccccc1)=NC2 [Alprazolam] | 0.37 (inactive) |
| CC(C)[C@]12O[C@H]1[C@@H]1O[C@]13[C@]1(O[C@H]1C[C@H]1C4=C(CC[C@@]13C)C(=O)OC4)[C@@H]2O [Triptolide] | -1.02 (inactive) |
| C[C@H]1CCC[C@H](O)CCCCCc2cc(O)cc(O)c2C(=O)O1 [Zeranol] | -2.75 (inactive) |
| CNC1CC(c2ccc(Cl)c(Cl)c2)c2ccccc21 (stereo unspecified) [Indatraline] | 2.43 (inactive) |
| NC(=O)C[S+]([O-])C(c1ccccc1)c1ccccc1 (stereo unspecified) [Modafinil] | -0.48 (inactive) |
| CN1C(=O)CN=C(c2ccccc2)c2cc([N+](=O)[O-])ccc21 [Nimetazepam] | -0.53 (inactive) |
| COc1ccc(CCN)cc1OC [Homoveratrylamine] | -0.12 (inactive) |
| COc1cc2c(cc1OC)[C@@]13CCN4CC5=CCO[C@H]6CC(=O)N2[C@H]1[C@H]6[C@H]5C[C@H]43 [Brucine] | -1.75 (inactive) |
| CCN(C(C)=O)c1cccc(-c2ccnc3c(C#N)cnn23)c1 [Zaleplon] | 6.36 (inactive) |
| COC(=O)N1CCN(C(=O)Cc2ccc(Cl)c(Cl)c2)C(CN2CCCC2)C1 (stereo unspecified) | 3.34 (inactive) |
| NC1=NC(=O)C(c2ccccc2)O1 (stereo unspecified) [Pemoline] | 0.99 (inactive) |
| c1ccc(Cn2ccnc2)cc1 [1-Benzylimidazole] | 2.48 (inactive) |
| CC[C@@H]1C=CC=CC[C@H](C)[C@@H](O)[C@@H](C)C(=O)[C@H](C)[C@@H](O)[C@H](C)C(=O)[C@H](C)[C@@H](O)[C@H](C)C=CC(=O)O[C@H]2[C@@H](C)[C@@H](CC1)O[C@@]1(CC[C@@H](C)[C@@H](C[C@H](C)O)O1)[C@@H]2C [Oligomycin c] | -1.43 (inactive) |
| COc1ccc2[nH]cc(CCN)c2c1 [5-Methoxytryptamine] | 3.61 (inactive) |
| CC(C)CC(N(C)C)C1(c2ccc(Cl)cc2)CCC1 (stereo unspecified) [Sibutramine hydrochloride] | 8.57 (inactive) |

same assay, conditions: stock concentration (mM, diluted 1:100): 10.1

| SMILES | CDA2-GFP sporulation assay sensitivity score |
| --- | --- |
| C[C@]12CC[C@H](O)CC1=CC[C@@H]1[C@@H]2CC[C@@]2(C)[C@H]1CC[C@]2(C)O [Methylandrostenediol] | 0.44 (inactive) |
| C[N+]1(CCC(C(N)=O)(c2ccccc2)c2ccccc2)CCCCC1 [Fenpiverinium bromide] | 0.3 (inactive) |
| CC(NC(C)(C)C)C(=O)c1cccc(Cl)c1 (stereo unspecified) [Amfebutamone hydrochloride] | 0.84 (inactive) |
| C[C@]12CCC(=O)C[C@@H]1CC[C@@H]1[C@@H]2CC[C@@]2(C)[C@H]1CC[C@]2(C)O [Mestanolone] | 0.79 (inactive) |
| CCOC(=O)c1cncn1[C@H](C)c1ccccc1 [Etomidate] | 6.33 (active) |

tested on: S. cerevisiae AD1-9 (efflux-pump deficient), vegetative growth in YPD; experiment: growth sensitivity score (doubling time z-score vs DMSO controls); higher = slower growth, strongly negative scores also mark growth inhibition (complete suppression), active = hit call of the paper; conditions: stock concentration (mM, diluted 1:100): 10
Outline: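 Saccharomyces cerevisiae strains BY4741 and AD1-9 were seeded in rich medium in microtiter plates at an OD600 of 0.065. Compounds were added at a 1:100 dilution of DMSO stock. Optical density was read every 15 min for 24 hours on a Tecan GENios reader. Average doubling time was the time taken to reach a set generation point divided by generation number, and the growth sensitivity score was (compound mean − DMSO-control mean)/DMSO-control SD, using eight DMSO controls per experiment.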

| SMILES | growth sensitivity score |
| --- | --- |
| C[C@]12CC[C@H]3[C@@H](CCC4=CC(=O)CC[C@@]43C)[C@@H]1CC[C@@H]2O [Testosterone] | 44.5 (active) |
| C#CCN(C)[C@H](C)Cc1ccccc1 [Selegiline] | -1.83 (inactive) |
| N=C(NCc1ccc(Cl)cc1)SCCCc1c[nH]cn1 [Clobenpropit] | 0.21 (inactive) |
| C=C1C[C@@H]2[C@H](CC[C@]3(C)C(=O)CC[C@@H]23)[C@@]2(C)C=CC(=O)C=C12 [Exemestane] | 4.58 (active) |
| COc1cc(N)c(Cl)cc1C(=O)NC1CN2CCC1CC2 (stereo unspecified) [Zacopride] | -2.46 |
| CNC(=O)Oc1ccc2c(c1)[C@]1(C)CCN(C)[C@@H]1N2C [Physostigmine] | -0.52 (inactive) |
| Cc1nnc2n1-c1ccc(Cl)cc1C(c1ccccc1)=NC2 [Alprazolam] | 5.38 (active) |
| CC(C)[C@]12O[C@H]1[C@@H]1O[C@]13[C@]1(O[C@H]1C[C@H]1C4=C(CC[C@@]13C)C(=O)OC4)[C@@H]2O [Triptolide] | -2.17 |
| C[C@H]1CCC[C@H](O)CCCCCc2cc(O)cc(O)c2C(=O)O1 [Zeranol] | 18.3 (active) |
| NC(=O)C[S+]([O-])C(c1ccccc1)c1ccccc1 (stereo unspecified) [Modafinil] | -1.24 (inactive) |
| CN1C(=O)CN=C(c2ccccc2)c2cc([N+](=O)[O-])ccc21 [Nimetazepam] | 0.79 (inactive) |
| COc1ccc(CCN)cc1OC [Homoveratrylamine] | -1.46 (inactive) |
| COc1cc2c(cc1OC)[C@@]13CCN4CC5=CCO[C@H]6CC(=O)N2[C@H]1[C@H]6[C@H]5C[C@H]43 [Brucine] | -0.99 (inactive) |
| CCN(C(C)=O)c1cccc(-c2ccnc3c(C#N)cnn23)c1 [Zaleplon] | -0.13 (inactive) |
| COC(=O)N1CCN(C(=O)Cc2ccc(Cl)c(Cl)c2)C(CN2CCCC2)C1 (stereo unspecified) | -1.16 (inactive) |
| NC1=NC(=O)C(c2ccccc2)O1 (stereo unspecified) [Pemoline] | 0.67 (inactive) |
| c1ccc(Cn2ccnc2)cc1 [1-Benzylimidazole] | -1.25 (inactive) |
| CC[C@@H]1C=CC=CC[C@H](C)[C@@H](O)[C@@H](C)C(=O)[C@H](C)[C@@H](O)[C@H](C)C(=O)[C@H](C)[C@@H](O)[C@H](C)C=CC(=O)O[C@H]2[C@@H](C)[C@@H](CC1)O[C@@]1(CC[C@@H](C)[C@@H](C[C@H](C)O)O1)[C@@H]2C [Oligomycin c] | 0.66 (inactive) |
| COc1ccc2[nH]cc(CCN)c2c1 [5-Methoxytryptamine] | -1.13 (inactive) |
| CC(C)CC(N(C)C)C1(c2ccc(Cl)cc2)CCC1 (stereo unspecified) [Sibutramine hydrochloride] | 6.62 (active) |
